The values below come from PubChem BioAssay.

The nature of assay [1]: inhibitors of TNFa-induced NFkB p65 translocation, primary screen, imaging, HUVEC, MLSMR starter and 10KST1 sets (AID 438).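 Also: compound added about 3h40 before a 20 min TNFalpha stimulation.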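 As to inhibition: signal is the nuclear over cytoplasmic p65 intensity ratio per well.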 The conditions noted are these: HUVEC TNFa-induced p65 nuclear translocation; cell count: measured here: nuclei count (cytotoxicity indicator), at 2.08 µM; inhibition: at 2 µM, stronger effect = higher value, 0% TNFa-plus-vehicle, 100% no-TNFa wells.
Assay [2] in a line: inhibitors of mutant huntingtin aggregation, primary screen, imaging, exon1htt(103Q)mCFP cells, high-content imaging (AID 483;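 active = visual image review flags a hit and inhibition of aggregation exceeds 20%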;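 also: compound exposure lasted 3 days before fixation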;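 as to nuclei count: percent of the per-plate median nuclei count of sample wells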). Particulars: exon1htt(103Q)mCFP cell line, aggregate imaging, at 2 µM; inhibition of aggregation: stronger effect = higher value; nuclei count: measured here: cell count, toxicity.
Assay [3] can be described thus: inhibitors of E-selectin induction by TNFa, primary screen, imaging, HUVEC, immunofluorescence, MLSMR starter and 10KST1 sets (AID 487;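 active = visually confirmed hit in the image check and inhibition above 20%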;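 as to inhibition: signal is fraction of cell area covered by stained E-selectin grains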;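 as to nuclei count: 100% = median nuclei count of all wells on the same plate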). The conditions noted are these: HUVEC TNFalpha-induced E-selectin immunofluorescence imaging, at 2 µM; inhibition: stronger effect = higher value; nuclei count: measured here: cell number, toxicity.
For assay [4], the target named is Voltage-gated potassium channel subunit beta-2 (Rattus norvegicus) (UniProt P62483). Briefly: KvBeta enzyme negative modulators, primary screen, biochemical, NADPH fluorescence (AID 622;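 active = fluorescence slope higher than the sample average by over 3 SD, cut at about -0.22 in these data, passing the limit was not always enough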;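 also: slope of raw intensity against log time taken from 70 to 1610 s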). Particulars: recombinant KvBeta, 4-cyanobenzaldehyde reduction, at 10 µM, stronger effect = higher value.
Chain of Voltage-gated potassium channel subunit beta-2 (Rattus norvegicus) (P62483 whole entry, looked up): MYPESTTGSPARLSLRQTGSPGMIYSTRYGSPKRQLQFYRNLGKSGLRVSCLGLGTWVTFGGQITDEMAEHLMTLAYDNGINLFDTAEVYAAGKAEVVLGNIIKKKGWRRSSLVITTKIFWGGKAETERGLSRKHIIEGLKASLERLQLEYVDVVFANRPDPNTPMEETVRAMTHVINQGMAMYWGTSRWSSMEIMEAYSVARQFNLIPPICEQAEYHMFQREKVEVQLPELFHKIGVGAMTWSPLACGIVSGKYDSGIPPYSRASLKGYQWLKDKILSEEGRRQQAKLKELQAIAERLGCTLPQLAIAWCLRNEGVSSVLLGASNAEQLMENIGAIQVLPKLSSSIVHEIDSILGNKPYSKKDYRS
Assay [5] shares this target. Briefly: KvBeta positive modulators, primary screen, biochemical, NADPH fluorescence (AID 623;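 active = NADPH fluorescence slope more negative than the mean of all samples by about 3 SD, 99.7% confidence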;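 also: fluorescence intensity change per second fitted from 20 to 320 s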). Particulars: Recombinant KvBeta, NADPH fluorescence decrease slope, 10 min; at 10 µM; stronger effect = lower value.
Assay [6] deals with Alpha-2C adrenergic receptor (Homo sapiens) (UniProt P18825). Briefly: modulators of alpha2C/GIRK thallium flux, primary screen, cell-based, HEK293 alpha2C/GIRK1/2 (AID 624;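 active = fluorescence slope after compound addition differing from the mean of all screened samples at 99.7% confidence, in either direction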;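 also: slope of fluorescence ratio to pre-addition baseline per second over 15 to 24 s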). Particulars: thallium flux BTC fluorescence, at 10 µM, actives lie on both sides.
Chain of Alpha-2C adrenergic receptor (Homo sapiens) (P18825 whole entry, looked up): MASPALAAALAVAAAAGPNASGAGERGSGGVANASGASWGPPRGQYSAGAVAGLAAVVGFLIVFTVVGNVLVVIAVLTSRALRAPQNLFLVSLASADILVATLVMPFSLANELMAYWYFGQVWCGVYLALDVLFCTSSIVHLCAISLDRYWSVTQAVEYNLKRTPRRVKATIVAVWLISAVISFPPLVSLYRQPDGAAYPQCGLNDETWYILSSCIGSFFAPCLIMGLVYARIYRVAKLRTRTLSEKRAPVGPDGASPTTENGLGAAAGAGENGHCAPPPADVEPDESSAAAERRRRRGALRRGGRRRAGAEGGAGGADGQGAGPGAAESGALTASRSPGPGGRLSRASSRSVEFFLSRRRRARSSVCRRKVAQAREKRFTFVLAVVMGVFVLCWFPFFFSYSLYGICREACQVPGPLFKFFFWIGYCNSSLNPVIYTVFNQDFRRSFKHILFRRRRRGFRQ
Assay [7] can be described thus: inhibitors of Sendai virus-induced IRF3 signaling, primary screen, TLR/RLR signaling modifier project, cell-based, Sendai virus stimulus, luciferase, 10K MLSCN set (AID 602276;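 active = inhibition at or above 50% at 10 µM; inactive = inhibition below 50%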;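 also: firefly luciferase from ISG56 promoter only with Renilla not read in this screen; 0% = Sendai virus plus DMSO and 100% = medium plus DMSO without virus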). Particulars: HEK293 RL24 IRF3 luciferase reporter, at 10 µM, stronger effect = higher value. A general note: A reporter such as luciferase makes a cellular process visible.
Assay [8] is described as follows: inhibitors of poly I:C-induced TLR3 signaling, primary screen, cell-based, poly I:C stimulus, luciferase, 10K MLSCN set (AID 602277;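 active = inhibition of the reporter signal at or above 50%; inactive = inhibition below 50%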). The conditions noted are these: HEK293-TLR3 RL24 IRF3 luciferase reporter, at 10 µM, stronger effect = higher value.

The source made the active and inactive calls.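 The calls were made as follows, unless noted: active = inhibition above 20% together with a positive visual image hit; inconclusive = visual image hit but inhibition not above 20%; inactive = no visual image hit.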

On to `O=S(=O)(c1ccc(F)c(Cl)c1)N1CCCC1`, for which the cell count in assay [1] is 331. The inhibition (usually the drop in the measured response relative to a control, in per cent) in assay [1] was 2.2% (inactive); in assay [3] it was 31.8% (inactive); in assay [7] it was 2.45% (inactive); in assay [8] it was 30.3% (inactive). Moreover, the inhibition of aggregation in assay [2] was 8.7% (inactive). Also, the results for the nuclei count in assay [2] and in assay [3] were 98.5% and 99.6%, respectively. The fluorescence slope in assay [4] was -0.486 (inactive). The NADPH fluorescence slope in assay [5] was -1e-05 (inactive). The slope in assay [6] is 0.00653 (inactive).

In the case of `COc1ccc2c(c1)OC(O)(C(F)F)CC2=O` (stereo not drawn), in assay [1], the cell count amounted to 406. Moreover, the inhibition was 1.5% (inactive) in assay [1], -205% (inactive) in assay [3], 6.89% (inactive) in assay [7] and 28.4% (inactive) in assay [8]. Also, in assay [2], the inhibition of aggregation is 5.7% (inactive). Moreover, the nuclei count in assay [2] turned out to be 91.2%; in assay [3], 96.2%. For the same compound, the fluorescence slope in assay [4] is -0.398 (inactive). For the same compound, in assay [5], the NADPH fluorescence slope is 2.1e-05 (inactive). The slope in assay [6] is 0.00381 (inactive).

As for `CCOC(=O)c1cccc(NC(=O)CSc2nnc(-c3cccnc3)n2CC)c1`, in assay [1], the cell count worked out at 517. Besides, the inhibition was -6.7% (inactive) in assay [1], -12.8% (inactive) in assay [3], 12.5% (inactive) in assay [7] and 11.6% (inactive) in assay [8]. For the same compound, the inhibition of aggregation in assay [2] is 1.2% (inactive). Besides, the nuclei count was found to be 82.2% in assay [2] and 112% in assay [3]. For the same compound, the fluorescence slope in assay [4] is -0.506 (inactive). For the same compound, in assay [5], the NADPH fluorescence slope is -2.6e-05 (inactive). The slope in assay [6] is 0.00514 (inactive).

With `COCCNC(=O)CC(NS(=O)(=O)c1ccc(NC(C)=O)cc1)C(C)C` (stereo not drawn), the cell count in assay [1] was 435. Moreover, the inhibition in assay [1] was 6.5% (inactive); in assay [3], -122% (inactive); in assay [7], 8.34% (inactive); in assay [8] it was 25.9% (inactive). Also, the inhibition of aggregation in assay [2] was -1.2% (inactive). Moreover, the nuclei count stood at 105% in assay [2] and 107% in assay [3]. Besides, the fluorescence slope in assay [4] is -0.397 (inactive). In assay [5], the NADPH fluorescence slope was -7.5e-05 (inactive). In assay [6], the slope was 0.00454 (inactive).

For `COc1ccc(Nc2nc(-c3sc(N)nc3C)cs2)cc1`, in assay [1], the cell count is 661. The inhibition is -5.8% (inactive) in assay [1], -75.8% (inactive) in assay [3], -13.1% (inactive) in assay [7] and -17.6% (inactive) in assay [8]. Also, the inhibition of aggregation in assay [2] was -10.7% (inactive). Further, the figures for the nuclei count in assay [2] and in assay [3] were 116% and 118%, respectively. For the same compound, in assay [4], the fluorescence slope was -0.376 (inactive). In addition, the NADPH fluorescence slope in assay [5] was -6.4e-05 (inactive). Further, in assay [6], the slope was 0.0038 (inactive).

Regarding `O=C(c1ccc(COc2c(F)c(F)c(F)c(F)c2F)o1)N1CCOCC1`, in assay [1], the cell count turned out to be 701. The inhibition in assay [1] was 2.8% (inactive); in assay [3], -25% (inactive); in assay [7], 10.5% (inactive); in assay [8], 33.9% (inactive). The inhibition of aggregation in assay [2] was 26.7% (inactive). Also, the nuclei count in assay [2] is 79.8%; in assay [3] it was 105%. Further, in assay [4], the fluorescence slope is -0.58 (inactive). The NADPH fluorescence slope in assay [5] was -3.8e-05 (inactive). Further, the slope in assay [6] was 0.0055 (inactive).

As to `CCCOC(=O)c1ccc(-c2c(C)noc2-c2ccc(OC)cc2O)o1`, the cell count in assay [1] stood at 162. The inhibition in assay [1] is -6.3% (inactive); in assay [3], 0.4% (inactive); in assay [7] it was 1.25% (inactive); in assay [8], 2.32% (inactive). Also, in assay [2], the inhibition of aggregation was 1.9% (inactive). Also, the nuclei count in assay [2] turned out to be 106%; in assay [3], 87%. For the same compound, in assay [4], the fluorescence slope was -0.495 (inactive). Moreover, the NADPH fluorescence slope in assay [5] is -3.7e-05 (inactive). Further, the slope in assay [6] was 0.00302 (inactive).

As for `Cc1cccc(C2CC(c3ccccc3)Nc3nc(N)nn32)c1` (stereo not drawn), in assay [1], the cell count stood at 626. The inhibition was -3.4% (inactive) in assay [1], -47.9% (inactive) in assay [3], 9.21% (inactive) in assay [7] and 18.7% (inactive) in assay [8]. In assay [2], the inhibition of aggregation is 7.7% (inactive). For the same compound, the nuclei count in assay [2] stood at 114%; in assay [3], 120%. For the same compound, the fluorescence slope in assay [4] was -0.517 (inactive). The NADPH fluorescence slope in assay [5] is -5.7e-06 (inactive). Further, the slope in assay [6] is 0.00697 (inactive).
